Laboratory results from a collection of fitness landscapes (doi:10.1016/j.celrep.2020.107928).
Over roughly 81,000 sequences, “one-hybrid fitness for binding parS DNA” has its median near -0.17; the highest 2% begin near 0.51. For the sample, the highest values were picked, then their nearest neighbours and some sequences at random.

B1: Caulobacter ParB omega fusion; a variant is named by its letters at X, in order, B8GW30 (parent)
chain: MESVVVGEPGMSEGRRGLGRGLSALLGEVDAAPAQAPGEQLGGSREAPIEILQRNPDQPRRTFREEDLEDLSNSIREKGVLQPILVRPSPDTAGEYQIVAGERAWRAAQRAGLKTVPIMVRELDDLAVLEIGIIENVQRADLNVLEEALSYKVLMEKFERTQENIAQTIGKSXSHVANXMRLLXLPDEVQSYLVSGELTAXHARAIAAAADPVALAKQIIEGGLSVRETEALARKAPNLSAGKSKGGRPPRVKDTDTQALESDLSSVLGLDVSIDHRGSTGTLTITYATLEQLDDLCNRLTRGI

Variants of: B1
Assay: one-hybrid fitness for binding parS DNA (scaled: cognate 1, non-cognate 0); higher = stronger binding
Settings: with parS DNA site
How it was run: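 Fitness here means the log change in variant-to-wild-type read ratio between plasmids sequenced before and after selection. That scale was set so cognate equals 1 and non-cognate equals 0. The selection was a bacterial one-hybrid screen of Caulobacter ParB libraries, four specificity codons randomised, in E. coli USO carrying a HIS3 reporter with the site 19 bp from the promoter, grown 48 hours at 37°C on M9-minus-histidine with 0.1 mM IPTG and 5 mM 3-AT.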

Variant	one-hybrid fitness for binding parS DNA
IKIT	≤ 0.2
LFDR	≤ 0.2
IRTA	≤ 0.2
MSDQ	≤ 0.2
EAWR	≤ 0.2
DRKV	≤ 0.2
LAGW	≤ 0.2
RPIL	≤ 0.2
QIFK	≤ 0.2
ANVG	≤ 0.2
RTGM	0.33
RTGG	0.997
RTRN	0.396
RTRG	0.908
RTHP	≤ 0.2
RTHN	0.45
RTGH	≤ 0.2
RTLQ	≤ 0.2
RTRQ	≤ 0.2
RTLR	≤ 0.2
RTLG	1.02
RTHG	1.01
DCRS	≤ 0.2
IAEG	≤ 0.2

Variant	one-hybrid fitness for binding parS DNA
SAYT	≤ 0.2
MHTF	≤ 0.2
PSYT	≤ 0.2
VTEN	≤ 0.2
NTYG	≤ 0.2
RTYG	1.02
RTYQ	≤ 0.2
HADL	≤ 0.2
RIPP	≤ 0.2
REPT	≤ 0.2
RCPT	0.604
RIIT	0.715
RIIK	≤ 0.2
RIIN	0.379
RPPT	≤ 0.2
RIPT	0.549
RIPN	≤ 0.2
YDNV	≤ 0.2
FNSY	≤ 0.2
TSTS	≤ 0.2
SATQ	≤ 0.2
RMWK	≤ 0.2
RLRL	≤ 0.2
KRHS	≤ 0.2

Variant	one-hybrid fitness for binding parS DNA
PLTH	≤ 0.2
RAQM	0.31
RAYM	0.324
RAHH	0.26
RAQF	0.229
RAQT	0.894
RAYR	≤ 0.2
RACT	0.852
RAYT	0.904
RAHT	0.928
RACN	0.41
RAHM	0.329
RACD	≤ 0.2
MLRS	≤ 0.2
GTET	≤ 0.2
SSAG	≤ 0.2
DLPN	≤ 0.2
DGPD	≤ 0.2
NYGR	≤ 0.2
SRPW	≤ 0.2
LATK	≤ 0.2
AQEG	≤ 0.2
QIWY	≤ 0.2
RART	0.836

Variant	one-hybrid fitness for binding parS DNA
RANT	0.907
RANN	0.434
RASQ	≤ 0.2
RARF	0.28
RARQ	≤ 0.2
RAND	0.215
RAGR	≤ 0.2
RAGQ	≤ 0.2
RAST	0.911
RASY	0.459
RAGT	0.92
PKYV	≤ 0.2
APEG	≤ 0.2
FICL	≤ 0.2
GDRF	≤ 0.2
VNRI	≤ 0.2
QPAD	≤ 0.2
QAKR	≤ 0.2
PSVL	≤ 0.2
PTYM	≤ 0.2
RAWH	0.223
RALK	≤ 0.2
RAWT	0.809
RADT	0.732

Variant	one-hybrid fitness for binding parS DNA
RAWN	0.384
RALT	0.888
RADR	≤ 0.2
RADK	≤ 0.2
RALQ	≤ 0.2
MCRN	≤ 0.2
QVLP	≤ 0.2
NHYR	≤ 0.2
EVTS	≤ 0.2
GHDR	≤ 0.2
HVTM	≤ 0.2
PTLD	≤ 0.2
TYDN	≤ 0.2
AAAL	≤ 0.2
LNIY	≤ 0.2
RCMS	1.01
RMMD	≤ 0.2
RIMH	0.264
RPMS	≤ 0.2
RIMS	1.04
RMML	≤ 0.2
RLMD	≤ 0.2
RMMS	1.03
RLMN	0.459

Variant	one-hybrid fitness for binding parS DNA
RCMP	0.232
RIMP	≤ 0.2
RLMS	1.04
THDG	≤ 0.2
EQQR	≤ 0.2
MVPW	≤ 0.2
ASII	≤ 0.2
PLHG	≤ 0.2
GYPH	≤ 0.2
CVTM	≤ 0.2
RSMS	0.994
RKMN	0.372
RHMS	0.966
RSMN	0.402
RRMS	0.704
RHMD	≤ 0.2
RSMH	0.245
RRMN	0.4
RKMS	0.876
RHMH	≤ 0.2
RKMD	≤ 0.2
RRMP	≤ 0.2
PLPS	≤ 0.2
QYNK	≤ 0.2

Variant	one-hybrid fitness for binding parS DNA
EHAS	≤ 0.2
VMVC	≤ 0.2
RHYV	≤ 0.2
SIFD	≤ 0.2
LPVS	≤ 0.2
RTMS	0.981
RAMH	≤ 0.2
RTMD	≤ 0.2
RTMH	≤ 0.2
RAMS	1.02
RAMD	≤ 0.2
RFMH	≤ 0.2
RFMP	≤ 0.2
RFMS	0.983
TRVI	≤ 0.2
NMKR	≤ 0.2
LWSA	≤ 0.2
HELA	≤ 0.2
TPTY	≤ 0.2
TLRR	≤ 0.2
NTVA	≤ 0.2
RTKA	0.808
NTKA	≤ 0.2
RTVA	0.566

Variant	one-hybrid fitness for binding parS DNA
DTKA	≤ 0.2
WIMN	≤ 0.2
RIYI	≤ 0.2
TADM	≤ 0.2
QLFQ	≤ 0.2
KDMG	≤ 0.2
RKAN	0.343
RKFK	≤ 0.2
RKAG	0.959
RKAH	≤ 0.2
RKFQ	≤ 0.2
RKFG	0.946
VRYQ	≤ 0.2
SMCS	≤ 0.2
TFRT	≤ 0.2
GREF	≤ 0.2
GPDK	≤ 0.2
TATR	≤ 0.2
DFAG	≤ 0.2
KFFG	≤ 0.2
NFAG	≤ 0.2
RFFG	0.776
NFFG	≤ 0.2
RFAG	0.941

Variant	one-hybrid fitness for binding parS DNA
SCLF	≤ 0.2
FALR	≤ 0.2
IHMV	≤ 0.2
LILG	≤ 0.2
TTYT	≤ 0.2
KWSC	≤ 0.2
LCWL	≤ 0.2
RCLC	1.02
RELC	≤ 0.2
RDLC	≤ 0.2
RSLK	≤ 0.2
RPLC	≤ 0.2
RSLC	0.939
QCAL	≤ 0.2
RIIL	≤ 0.2
MQLE	≤ 0.2
WYDG	≤ 0.2
RSFM	0.292
RCFC	1.03
RPFC	≤ 0.2
RDFC	≤ 0.2
REFC	≤ 0.2
RSFC	0.892
DKNG	≤ 0.2

Variant	one-hybrid fitness for binding parS DNA
YTIY	≤ 0.2
SSYC	≤ 0.2
RIVN	0.407
RIVH	≤ 0.2
RIKF	0.303
RIKT	0.772
RIVT	0.788
RIKM	0.325
RAFF	0.249
RAAC	0.98
RAFC	0.925
RAAR	≤ 0.2
RAAY	0.478
RAFM	0.331
SIFS	≤ 0.2
QSTM	≤ 0.2
HPTI	≤ 0.2
NRIA	≤ 0.2
RCPA	0.432
RRIA	0.828
RRPA	0.574
RPPA	≤ 0.2
NRNI	≤ 0.2
YNMN	≤ 0.2

Variant	one-hybrid fitness for binding parS DNA
KQFG	≤ 0.2
NYTR	≤ 0.2
EPTE	≤ 0.2
PWQI	≤ 0.2
FKHA	≤ 0.2
NRKT	≤ 0.2
RRVT	0.607
RRKE	≤ 0.2
RRVK	≤ 0.2
RRKT	0.59
RRVF	≤ 0.2
VTCL	≤ 0.2
GDYG	≤ 0.2
HEET	≤ 0.2
ALQS	≤ 0.2
RHTR	≤ 0.2
RCTT	0.949
RPTT	≤ 0.2
RATK	≤ 0.2
RITT	0.931
RATT	0.915
RETT	≤ 0.2
RHTQ	≤ 0.2
RITM	0.319

Variant	one-hybrid fitness for binding parS DNA
RHTT	0.868
RITF	0.254
RATQ	≤ 0.2
VVST	≤ 0.2
HWNY	≤ 0.2
MEIG	≤ 0.2
RLTT	0.956
RLTY	0.48
RMTY	0.497
RMTL	≤ 0.2
RRTT	0.565
RTTD	≤ 0.2
RMTT	0.945
RRTY	0.398
RRTF	≤ 0.2
RTTF	0.253
RLTR	≤ 0.2
RTTT	0.917
VTRD	≤ 0.2
SSGG	≤ 0.2
QKKR	≤ 0.2
CTAV	≤ 0.2
PDQD	≤ 0.2
DVDG	≤ 0.2

Variant	one-hybrid fitness for binding parS DNA
RSTR	≤ 0.2
RFTT	0.836
RDTT	≤ 0.2
RKTT	0.754
RKTF	≤ 0.2
RKTY	0.353
RFTD	≤ 0.2
DFTT	≤ 0.2
RSTT	0.895
CALF	≤ 0.2
HDLT	≤ 0.2
WILE	≤ 0.2
CTPG	≤ 0.2
CPIR	≤ 0.2
QLLW	≤ 0.2
TAMD	≤ 0.2
VFPY	≤ 0.2
RKKR	≤ 0.2
RKKC	0.694
RKKQ	≤ 0.2
RKVQ	≤ 0.2
RKVC	0.868
RKVP	≤ 0.2
